Source: PubChem BioAssay (Broad Institute)
esBAF inh – Bmi1 luciferase reporter increase in mESCs, primary screen, esBAF inhibitor project, mouse ES cells, Bmi1 luciferase knock-in, single point | 24 h; 100% = twice the neutral-well signal | reporter increase, % at 12.5 µM | hit rate 2% among 350,000; in the data active = activation above about 40%; inconclusive = no clear call, values can overlap the other calls;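 also: a rise in the Bmi1 reporter signal indicates esBAF inhibition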
PvdQ acylase – P. aeruginosa PvdQ acylase inhibitors, primary screen, biochemical, fluorescence, plate reader and imaging, single point; hit rate 0.063% among 340,000; purified PvdQ acylase; PvdQ acylase [Pseudomonas aeruginosa LESB58]; inhibition, % at 10 µM; in the data active = inhibition above about 30%, passing the limit was not always enough; inconclusive = no clear call, values can overlap the other calls
Wnt act – Wnt/beta-catenin pathway activators, primary screen, cell-based, plate reader, single point; hit rate 1.2% among 300,000; activation, % at 9.35 µM; Wnt/beta-catenin reporter cell assay, activator; AID 743398, 2014; in the data active = activation above about 30%, passing the limit was not always enough; inconclusive = no clear call, values can overlap the other calls
MITF act – activators of MITF-driven TRPM1 promoter reporter, primary screen, cell-based, SK-MEL-5, luciferase, single point; hit rate 0.75% among 300,000; SK-MEL-5 TRPM1-promoter luciferase, 24 h; % of positive control, neutral wells = 0; activation, % at 12.5 µM;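 active = mean activation of at least 80% with every replicate also reaching 80%; inconclusive = mean reaches 80% but some replicate falls short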
Glyco luc inh – increase of ERlucT glycosylation luciferase signal, primary screen, N-linked glycosylation inhibitor project, D54 ERlucT cells, luminescence, set 2; AID 588692, 2011; D54 ERlucT glycosylation luciferase reporter, 24 h; percent of 100 nM tunicamycin response; hit rate 0.23% among 360,000; reporter increase, % at 12.5 µM;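 active = mean luciferase reporter signal, scaled so untreated is 0 and the glycosylation-blocking control 100, at or above a set limit in every replicate; inconclusive = mean reaches the limit but not every replicate does; inactive = mean below the limit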;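 also: luciferase carries N-glycosylation sites so blocking glycosylation raises the light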
Vif imaging – HIV Vif self-association inhibitors, primary screen, imaging, HEK293T, single point; HEK293T cells, Vif self-association by quenched fluorescence, 24 h; inhibition, % at 7.49 µM; hit rate 0.35% among 340,000; in the data active = inhibition above about 50%, passing the limit was not always enough; inconclusive = no clear call, values can overlap the other calls; inactive = below about 31%
Hits are given with their value; n = inactive; u = inconclusive; x = no result given. Shown are actives, neighbours in structure and some others; about 2.9% of the full set was active somewhere.

SMILES	esBAF inh	PvdQ acylase	Wnt act	MITF act	Glyco luc inh	Vif imaging
CCC(=O)Nc1ccc2c(c1)C(=O)N(C)[C@@H]1CC[C@H](CC(=O)NC3Cc4ccccc4C3)O[C@@H]1CO2	n	x	x	x	x	x
Cc1noc(C)c1COc1ccccc1C(=O)N(C)CC(=O)Nc1ccc(Cl)c(Cl)c1	n	n	n	n	n	n
CCCSc1ccc2nc(NC(=O)OC)[nH]c2c1	n	n	n	n	n	160
CCOC(=O)c1cc(-c2ccc(OC)cc2)n[nH]1	69.8	n	n	x	n	n
COc1ccc(-c2nc(N)nc(N)n2)c(O)c1	48	n	n	n	n	n
COc1ccc(S(=O)(=O)N[C@@H]2C=C[C@H](CC(=O)N3CCN(c4ccccc4)CC3)O[C@H]2CO)cc1	n	x	x	x	x	x
Cc1ccccc1OCC(=O)Nc1ccc2c(c1)OCCO2	x	n	38.5	125.5	n	n
O=C(c1ccccc1[N+](=O)[O-])N1CC2C3C=CC(C3)C2C1 (stereo not given)	n	n	n	n	n	n
Cc1ccc(/C(N)=N/OC(=O)Cc2ccccc2)cc1	x	n	n	n	n	n
CC(C)CNC(=S)NC1CCCC1	n	n	x	n	n	63
Cc1ccc(O)c(-c2cc(-c3cccc(F)c3)n[nH]2)c1	n	n	n	n	n	n
CN1c2ccc(-c3ccccc3)cc2[C@H]2[C@H](CCN2S(=O)(=O)c2ccccc2F)[C@@H]1CO	n	x	x	x	x	x
CC(C)(C)C(=O)NC(=S)NCCc1ccccc1	43	n	n	n	n	n
Cc1cc(C(=O)OCC(=O)NCCc2ccccc2)c(C)o1	n	n	x	n	n	n
C[C@@H](CO)NC(=O)c1ccc2c3n(nc2c1)-c1ccc(Cl)cc1CO3	81.4	n	46.5	101.9	n	x
CCC(=O)N1C[C@@H](C)[C@H](OC)CN(C)C(=O)c2cc(NC(=O)Nc3ccc(Cl)cc3)ccc2OC[C@@H]1C	n	x	x	x	x	x
CC(C)Sc1nc2sc(-c3ccccc3)cc2c(=O)n1N	n	n	x	n	n	n
Cc1ccc(S(=O)(=O)N(C)C[C@H]2OCCCC[C@H](C)Oc3ccc(NC(=O)c4ccccc4)cc3C(=O)N([C@H](C)CO)C[C@H]2C)cc1	n	x	x	x	x	x
O=C(/C=C/c1ccccc1)Nc1ncn[nH]1	n	n	n	n	n	59
COc1ccc(NC(=O)c2oc3ccccc3c2C)cn1	43.0	n	n	n	n	n
COc1ccc2c(c1)CCc1c(C(=O)NCc3cccnc3)noc1-2	n	n	n	n	n	n
Cc1ccc(-c2nc3ccccc3nc2NN)cc1	x	n	44	x	n	n
O=C(C[C@H]1C=C[C@H](NC(=O)C2CCC2)[C@@H](CO)O1)NCc1ccccc1Cl	n	x	x	x	x	x
O=C1CCCN1CCCNc1nc(NCc2ccccc2)nc2ccsc12	n	x	n	x	38	x
C[C@@H]1CN([C@H](C)CO)C(=O)c2cc(NC(=O)NC3CCCCC3)ccc2O[C@@H]1CN(C)S(=O)(=O)c1ccc(F)cc1	n	x	x	x	x	x
SMILES	esBAF inh	PvdQ acylase	Wnt act	MITF act	Glyco luc inh	Vif imaging
N#CCc1ccc(NC(=O)Nc2cccc3ccccc23)cc1	49	n	x	n	n	n
CCOc1ccc(-c2nnc(-c3cccs3)o2)cc1	n	n	31	n	n	n
CO[C@H]1CN(C)C(=O)c2ccc(NC(=O)c3cc(C)on3)cc2OC[C@@H](C)N(C(=O)C2CC2)C[C@@H]1C	n	x	x	x	x	x
CCCNC(=O)[C@H]1[C@H](CO)[C@H]2Cn3c(ccc(-c4ccc(F)cc4)c3=O)[C@@H]1N2CCC	n	x	x	x	x	x
O=C(Nc1ccc(N2CCCCC2)cc1)c1cncc(Br)c1	n	n	39	128	n	n
Cc1cc(C(F)(F)Cl)n2ncc(-c3ccccn3)c2n1	60.6	n	n	n	n	n
COC(=O)C[C@@H]1C[C@@H]2c3cc(NC(=O)CC4CC4)ccc3O[C@@H]2[C@@H](CO)O1	n	x	x	x	x	x
